Here are results for 17 molecules from PubChem BioAssay.

Structures are written as SMILES. Results filed as inconclusive are left out. Calls of active or inactive are those of the source. Unless noted, how the calls were made is not given here.

Assay [1] in a line: liver-stage malaria parasite load reduction – cell-based, known kinase inhibitor set, luminescence, hepatoma host viability (AID 624392).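 Further: infected cells incubated roughly two days before readout.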 To be noted: Plasmodium liver stage in hepatoma cells, luciferase luminescence, concentration not given here; liver cell % of control: measured here: host liver cell viability; parasite % of control: stronger effect = lower value.
Assay [2] can be described thus: altered dexamethasone sensitivity, NF-kB reporter, cell-based, luciferase, IL-1B stimulus (AID 624486).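 On percent of negative control (+Dex): 100% = mean signal of vehicle control wells on the plate.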 The conditions noted are these: IL-1B + dexamethasone, luminescence; percent of negative control (+Dex): actives lie on both sides, concentration not given here; z-score: measured here: IL-1B alone, no Dex.
For assay [3], the target named is Cellular tumor antigen p53 (Homo sapiens) (UniProt P04637). The assay is described as follows: GFP-p53 level modulators in HPV16+ cells – imaging, known kinase inhibitor set, EGFP/DsRed ratio (AID 1053116).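 Further: cells exposed to compounds for 24 h at 37 °C before reading.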 To be noted: GFP-p53 stability, stronger effect = higher value; EGFP object count: measured here: GFP-p53 positive objects count.
The nature of assay [4]: inducers of IRF3 signaling, differentiated THP-1 – cell-based, PMA-stimulated THP-1, luminescence (AID 1053176). The conditions noted are these: PMA-differentiated THP-1, IRF3 reporter luminescence; stronger effect = higher value.
Assay [5] can be described thus: C. elegans survival during P. aeruginosa infection – whole organism (AID 651566).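 Further: tested at 14 µM; sign flipped so higher z means a lower ratio.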 To be noted: C. elegans killed by P. aeruginosa, survival ratio.
A short description of assay [6]: pro-inflammatory signaling induction in mouse macrophages – cell-based, murine, luminescence (AID 652131). To be noted: murine macrophage pro-inflammatory reporter, stronger effect = higher value.
Assay [7] in a line: MELAS cybrid and Rieske KO viability enhancers – cell-based, MELAS cybrids, Rieske KO mouse fibroblasts, CellTiter-Glo, primary screen (AID 1508586;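 active means mean z-score across replicates of 1.96 or higher in either the MELAS or the Rieske mutant cell line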;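 further: z relative to plate mean and SD of compound and empty wells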). The conditions noted are these: low glucose. In general terms: In ATP-based viability assays light output follows the ATP content of the culture.
The test system of assay [8] is Aerobactin synthetase IucA (Klebsiella pneumoniae). Description: inhibition of K. pneumoniae IucA enzyme – biochemical, Tocris library, absorbance (AID 1345561).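 Further: 100% = enzyme without compound and 0% = no enzyme.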 The conditions noted are these: purified IucA enzyme assay, absorbance (OD) read-out; stronger effect = lower value;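 tested at 8 µM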.
Assay [9] is described as follows: viability loss in pontine glioma line – cell-based, SU-DIPG-XVII, MIPE5.0, CellTiter-Glo, qHTS, dose response (AID 1347060; cut-off not given, nearly all actives have AC50 up to about 26 µM;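 further: cells exposed to compound for 48 hours before viability readout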). The conditions noted are these: CellTiter-Glo ATP luminescence.
Assay [10] is described as follows: viability loss in pontine glioma line – cell-based, JHH-DIPG-1, MIPE4.0, CellTiter-Glo, qHTS, dose response (AID 1347062; cut-off not given, nearly all actives have AC50 up to about 27 µM;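 further: cells exposed to compound for two days before readout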). The conditions noted are these: JHH-DIPG-1 viability, CellTiter-Glo ATP luminescence.
Assay [11] in a line: viability loss in pontine glioma line – cell-based, SU-DIPG-IV, MIPE4.0, CellTiter-Glo, qHTS, dose response (AID 1347063; cut-off not given, nearly all actives have AC50 up to about 30 µM;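 further: compound exposure lasted 48 hours before the viability readout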). The conditions noted are these: CellTiter-Glo ATP luminescence.
The nature of assay [12]: viability loss in pontine glioma line – cell-based, SU-DIPG-XXV, MIPE5.0, CellTiter-Glo, qHTS, dose response (AID 1347065; cut-off not given, nearly all actives have AC50 up to about 26 µM;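 further: cells exposed to compound for 48 hours before ATP readout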). To be noted: CellTiter-Glo ATP luminescence.
Assay [13] in a line: viability loss with induced miR-34 in A549 – imaging, A549 dox-inducible miR-34, nuclei and caspase counts, primary screen (AID 1347080;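 active means compounds whose cell count with miR-34 switched on is under 0.7 times the count with it off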). The conditions noted are these: A549 miR-34 inducible, Hoechst nuclei count, 48 h.
Assay [14] can be described thus: galactose survival enhancers in mitochondrial complex I cybrids – cell-based, galactose medium, ATP luminescence, primary screen (AID 1645843;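 active means z-score of at least 1.8 in each of two replicates, scored against plate mean and spread of sample wells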;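 further: positive z means more ATP and so rescue of galactose-driven cybrid death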). The conditions noted are these: complex I mutant cybrid cells, 72 h, stronger effect = higher value.
The mark [15] stands for this setting: MELAS cybrid survival, CellTiter-Glo 48 h, stronger effect = higher value.
[16] abbreviates: Rieske KO mouse fibroblast survival, CellTiter-Glo 72 h.

Sequence of Cellular tumor antigen p53 (Homo sapiens) (P04637 whole entry, looked up): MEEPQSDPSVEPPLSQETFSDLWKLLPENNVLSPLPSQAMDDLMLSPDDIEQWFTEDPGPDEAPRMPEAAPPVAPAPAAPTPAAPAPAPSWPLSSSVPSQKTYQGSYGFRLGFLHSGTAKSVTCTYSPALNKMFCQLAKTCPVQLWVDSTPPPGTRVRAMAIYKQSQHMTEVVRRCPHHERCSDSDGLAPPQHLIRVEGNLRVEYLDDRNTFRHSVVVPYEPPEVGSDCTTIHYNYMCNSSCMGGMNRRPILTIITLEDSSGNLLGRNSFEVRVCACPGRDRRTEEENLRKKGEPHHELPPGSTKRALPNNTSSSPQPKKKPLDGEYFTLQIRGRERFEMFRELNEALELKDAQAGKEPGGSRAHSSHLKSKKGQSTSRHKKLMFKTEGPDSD

Turning to `CS(=O)(=O)N1CCC(Nc2ncc(C(=O)c3c(F)cccc3F)c(N)n2)CC1`, in assay [1], the liver cell % of control is 89.5% and the parasite % of control is 70.6% (inactive). Also, in [2], the percent of negative control (+Dex) was 88.5% (inactive) and the z-score was -0.28. Moreover, in [3], the EGFP object count came to 2 and the EGFP/DsRed ratio was 0.123 (inactive). For the same molecule, the fraction signal in assay [4] is -0.005 (inactive).

As for `Cc1c(C2=C(c3cn(C)c4ccccc34)C(=O)NC2=O)c2ccccc2n1C`, in assay [1], the liver cell % of control is 103% and the parasite % of control is 53.6% (inactive). Moreover, in assay [2], the percent of negative control (+Dex) is 102% (inactive) and the z-score is -0.055. Also, in [3], the EGFP object count worked out at 9 and the EGFP/DsRed ratio is 0.392 (inactive). Also, in assay [4], the fraction signal was 0.0015 (inactive).

As for `O=C1NC(=NCc2cccs2)OC1=Cc1ccc2ncccc2c1`, in [1], the liver cell % of control was determined as 113% and the parasite % of control was 64.9% (inactive). In assay [2], the percent of negative control (+Dex) is 55% (active) and the z-score is -4.77. In [3], the EGFP object count came to 3.5 and the EGFP/DsRed ratio was 0.0818 (inactive). Moreover, in assay [4], the fraction signal was -0.0135 (inactive).

As for `O=c1[nH]c2nc(NC3CCOCC3)ncc2cc1Oc1ccc(F)cc1F`, in assay [1], the liver cell % of control is 94.5% and the parasite % of control was 56.1% (inactive). In assay [2], the percent of negative control (+Dex) is 104% (inactive) and the z-score is 0.61. In assay [3], the EGFP object count is 2 and the EGFP/DsRed ratio is 0.08 (inactive). In addition, in assay [4], the fraction signal is -0.003 (inactive).

Turning to `Cn1cc(C2=C(c3ccc4ccccc4c3)C(=O)NC2=O)c2ccccc21`, in assay [1], the liver cell % of control came to 105% and the parasite % of control is 53.6% (inactive). Also, in assay [2], the percent of negative control (+Dex) was 94% (inactive) and the z-score is -0.025. Moreover, in [3], the EGFP object count is 3 and the EGFP/DsRed ratio was 0.0576 (inactive). Also, in assay [4], the fraction signal is -0.001 (inactive).

In the case of `Cn1cc(C2=C(c3ccccc3[N+](=O)[O-])C(=O)NC2=O)c2ccccc21`, in assay [1], the liver cell % of control was 80.1% and the parasite % of control is 121% (inactive). Moreover, in assay [2], the percent of negative control (+Dex) was 147% (active) and the z-score is -1.21. Further, in assay [3], the EGFP object count turned out to be 19 and the EGFP/DsRed ratio was 0.315 (inactive). The fraction signal in [4] was 0.0035 (inactive).

Turning to `COc1cc[nH]c1C=C1C(=O)Nc2ccc(F)c(C#CC3(O)CCNCC3)c21`, in [1], the liver cell % of control worked out at 70.4% and the parasite % of control is 10.7% (inactive). Also, in [2], the percent of negative control (+Dex) is 108% (inactive) and the z-score is -2.18. In addition, in assay [3], the EGFP object count stood at 467 and the EGFP/DsRed ratio is 3.03 (inactive). For the same molecule, the fraction signal in assay [4] is -0.005 (inactive).

On to `Cn1cc(C2=C(c3c4n(c5ccccc35)CCN(C(N)=S)C4)C(=O)NC2=O)c2ccccc21`, for which, in assay [1], the liver cell % of control was 94.5% and the parasite % of control is 22.4% (inactive). Moreover, in [2], the percent of negative control (+Dex) was 110% (inactive) and the z-score was -0.965. Besides, in assay [3], the EGFP object count worked out at 36.5 and the EGFP/DsRed ratio was 0.211 (inactive). In addition, in [4], the fraction signal was -0.007 (inactive).

As for `O=C1NC(=NCc2ccccc2)SC1=Cc1ccc2ncccc2c1`, in [1], the liver cell % of control was 99.5% and the parasite % of control was 34.9% (inactive). Besides, in assay [2], the percent of negative control (+Dex) was 92.5% (inactive) and the z-score is -0.26. In addition, in [3], the EGFP object count is 7 and the EGFP/DsRed ratio was 0.173 (inactive). Moreover, in assay [4], the fraction signal is -0.003 (inactive).

Regarding `Nc1c(C(=O)c2cccc(C#CCN3CCOCC3)c2)cnn1-c1ccc(F)cc1`, in [1], the liver cell % of control is 159% and the parasite % of control was 75.7% (inactive). In [2], the percent of negative control (+Dex) is 120% (inactive) and the z-score was determined as 1.29. In [3], the EGFP object count turned out to be 2.5 and the EGFP/DsRed ratio is 0.12 (inactive). The fraction signal in assay [4] is 0.0055 (inactive).

Consider `Nc1c(C(=O)c2cccc(-c3ccncc3)c2)cnn1-c1ccc(F)cc1F`, for which, in assay [1], the liver cell % of control stood at 92.7% and the parasite % of control was 53.9% (inactive). In [2], the percent of negative control (+Dex) was 102% (inactive) and the z-score came out at 0.04. For the same molecule, in [3], the EGFP object count was determined as 5 and the EGFP/DsRed ratio was 0.0527 (inactive). Besides, in assay [4], the fraction signal is -0.009 (inactive).

Turning to `Cc1cccc2c(C3=C(c4cn(C)c5ccccc45)C(=O)NC3=O)cn(C)c12`, in [1], the liver cell % of control was found to be 91.7% and the parasite % of control was 45.3% (inactive). In assay [2], the percent of negative control (+Dex) was 98.5% (inactive) and the z-score is -1.08. In addition, in assay [3], the EGFP object count came out at 24 and the EGFP/DsRed ratio was 0.241 (inactive). In addition, in assay [4], the fraction signal was -0.0115 (inactive).

In turn, `CS(=O)(=O)CCN(CC#N)Cc1ccc(-c2ccc3ncnc(Nc4ccc(OCc5cccc(F)c5)c(Cl)c4)c3c2)o1` displayed a liver cell % of control in assay [1] of 98.1%. The parasite % of control in assay [1] was 143% (inactive). The percent of negative control (+Dex) in assay [2] was 82% (inactive). In addition, the z-score in assay [2] is -0.4; in assay [5], 0.225 (inactive); in [6] it was 0.25 (inactive); in assay [7] (setting [15]) it was -0.391 (inactive); in assay [7] (setting [16]) it was -0.288. For the same molecule, the fraction signal in assay [4] was 0.001 (inactive).

In [1], `COc1ccccc1C1=C(Nc2ccccc2)C(=O)NC1=O` had a liver cell % of control of 112%. In assay [1], the parasite % of control is 110% (inactive). Besides, the percent of negative control (+Dex) in assay [2] is 102% (inactive). In addition, the z-score in assay [2] is 0.775; in [5], -0.36 (inactive); in [6] it was -0.103 (inactive); in [7] (setting [15]) it was -1.08 (inactive); in assay [7] (setting [16]), -0.271. In addition, the fraction signal in assay [4] was -0.012 (inactive).

In the case of `O=C1NC(=NCC(CO)c2ccccc2)SC1=Cc1ccc2ncccc2c1` (stereo not drawn), in [1], the liver cell % of control is 106% and the parasite % of control is 72.5% (inactive). Besides, in assay [2], the percent of negative control (+Dex) was 86% (inactive) and the z-score was -0.105. In [3], the EGFP object count was 0.5 and the EGFP/DsRed ratio was 0.00131 (inactive). In assay [4], the fraction signal is 0.006 (inactive).

With `O=C1NC(=NCc2c(Cl)cccc2Cl)SC1=Cc1ccc2ncccc2c1`, in assay [1], the liver cell % of control came to 106% and the parasite % of control is 51.5% (inactive). In assay [2], the percent of negative control (+Dex) was 101% (inactive) and the z-score was 0.16. Also, in assay [3], the EGFP object count was 2.5 and the EGFP/DsRed ratio was 0.0754 (inactive). The fraction signal in [4] was -0.009 (inactive).

As to `COc1cc2ncn(-c3cc(OCc4ccccc4C(F)(F)F)c(C(N)=O)s3)c2cc1OC`, the percent of negative control (+Dex) in assay [2] was 103% (inactive). The z-score in assay [2] was -0.44; in assay [5], 0.57 (inactive); in assay [6] it was -0.405 (inactive); in assay [7] (setting [15]) it was -0.422 (inactive); in assay [7] (setting [16]) it was -0.574; in assay [14] it was -0.495 (inactive). In addition, in assay [4], the fraction signal was 0.0355 (inactive). In addition, in [8], the remaining activity (as a rule, the share of the control activity or signal that is left under treatment) was 94.3% (inactive). In addition, the AC50 (as a rule, the midpoint of the concentration-response curve, whichever way the signal moves) in assay [9] is 1.48 µM (active); in [10], 5.9 µM (active); in assay [11] it was 14.8 µM (active); in assay [12] it was 1.05 µM (active). The fold change is 1.05 (inactive) in assay [13] (stronger effect = lower value, cell number ratio, induced over uninduced) and 1.26 in [13] (measured here: relative caspase fold change +Dox/-Dox). Also, the cell count in assay [13] (measured here: total cells with miR-34 induction, stronger effect = lower value) came to 1110; in assay [13] (measured here: total cells without miR-34 induction) it was 1060.
